TEAD-YAP inh = TEAD-YAP interaction inhibition, primary screen, TEAD-YAP interaction inhibitor project, luminescence, HEK-TIYL cells. TEAD-Gal4/YAP UAS-luciferase luminescence. inhibition, % at 9.12 µM. hit rate 1.4% among 640,000; in the data active = inhibition above about 32%
FBW7 activator = FBW7 E3 ligase activators, primary screen, biochemical, AlphaScreen, human | hit rate 0.13% among 650,000 | AlphaScreen FBW7–phospho-cyclin E peptide binding, activator screen | AID 1259310, 2017 | F-box/WD repeat-containing protein 7 (Homo sapiens), Q969H0 | normalized activity (activation), % at 26.1 µM; in the data active = normalized activity above about 1.9%;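 also: purified mutant Fbw7 with reduced substrate affinity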
Target sequence (Q969H0 whole entry, looked up): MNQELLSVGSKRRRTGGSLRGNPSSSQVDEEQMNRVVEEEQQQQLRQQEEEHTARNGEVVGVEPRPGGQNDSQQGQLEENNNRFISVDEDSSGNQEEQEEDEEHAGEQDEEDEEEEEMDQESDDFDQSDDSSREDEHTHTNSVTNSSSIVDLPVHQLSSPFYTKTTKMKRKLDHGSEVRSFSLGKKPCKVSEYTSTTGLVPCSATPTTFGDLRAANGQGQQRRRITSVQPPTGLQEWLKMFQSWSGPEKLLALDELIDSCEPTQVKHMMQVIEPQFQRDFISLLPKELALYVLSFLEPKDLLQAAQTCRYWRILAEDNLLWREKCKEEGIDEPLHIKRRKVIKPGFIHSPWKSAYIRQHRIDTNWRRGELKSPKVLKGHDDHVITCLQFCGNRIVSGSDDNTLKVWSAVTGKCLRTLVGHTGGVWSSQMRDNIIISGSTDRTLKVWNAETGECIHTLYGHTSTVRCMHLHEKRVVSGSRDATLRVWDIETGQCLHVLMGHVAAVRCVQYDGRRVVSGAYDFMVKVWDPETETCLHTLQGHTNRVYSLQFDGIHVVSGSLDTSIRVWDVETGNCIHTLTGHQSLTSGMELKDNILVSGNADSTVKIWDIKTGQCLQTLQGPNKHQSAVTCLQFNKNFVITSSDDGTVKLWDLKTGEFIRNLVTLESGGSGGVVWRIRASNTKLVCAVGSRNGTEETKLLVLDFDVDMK
MITF primary = MITF inhibitors, primary screen, biochemical, AlphaScreen, human. Microphthalmia-associated transcription factor (Homo sapiens), O75030. AlphaScreen MITF homodimerization, bead proximity signal. inhibition, % at 2.6 µM. hit rate 0.91% among 650,000. AID 1259374, 2018; in the data active = inhibition above about 50%
GPR151 ag = activators of human GPR151, primary screen, cell-based, PathHunter beta-arrestin, luminescence. G-protein coupled receptor 151 (Homo sapiens), Q8TDV0. PathHunter beta-arrestin GPR151 cells. hit rate 1% among 650,000. activation, % at 11.2 µM. AID 1508602, 2020; in the data active = activation above about 4.9%
MITF inh conf = MITF inhibitors, retest of hits, confirmation, biochemical, AlphaScreen, triplicate | AlphaScreen MITF homodimerization, biotin/His-MITF beads | hit rate 16% among 4,700 | AID 1259372, 2018 | inhibition, % at 2.6 µM | shares compounds with MITF primary;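 active = inhibition above a cutoff derived from the DMSO control wells, cut at about 28% in these data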;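 also: inhibitors lower the bead chemiluminescence by keeping MITF from dimerizing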
AlphaScreen DR = AlphaScreen optical interference compounds, dose response, counter-screen, biochemical, HTS; shares compounds with MITF primary; AlphaScreen optical interference counterscreen, cell-free; hit rate 6% among 480; IC50, µM; call rule not given here
AlphaScreen intf2 = AlphaScreen optical interference compounds, counter-screen for MITF inhibitor project, biochemical, triplicate; shares compounds with MITF primary; LysRS AlphaScreen counterscreen, signal interference; inhibition, % at 2.6 µM; hit rate 7.6% among 4,700;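 active = inhibition above a cutoff derived from the DMSO control wells, cut at about 30% in these data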
A number is an active result; n = inactive; x = not tested or not shown; ! = repeats disagree. Shown are actives, neighbours in structure and some others; about 3.5% of the full set was active somewhere.

SMILES	TEAD-YAP inh	FBW7 activator	MITF primary	GPR151 ag	MITF inh conf	AlphaScreen intf2	others
O=C(COc1ccccc1[N+](=O)[O-])Nc1ccc(Cl)cc1C(=O)c1ccccc1	n	n	n	n	x	x
CC(=O)c1ccc(N2CCN(Cc3cc(F)ccc3F)CC2)cc1	n	n	61	n	n	n
Cc1ccc(/C=C2\C(=O)NC(=S)N(c3cccc(F)c3)C2=O)o1	n	n	n	n	x	x
COc1cc(C)c(CN2CCNCC2)cc1OC	n	n	n	n	x	x
COc1ccccc1CCNCc1ccccc1OC	n	n	52	n	n	n
CCC1(CC)C(=O)NC(=O)N(C(=O)c2cccc([N+](=O)[O-])c2)C1=O	n	n	n	n	x	x
CCC(C)N1CCN(Cc2ccccc2Br)CC1 (stereo unspecified)	n	n	83	n	n	n
Fc1cccc(CN2CCN(Cc3ccc(Cl)cc3)CC2)c1	n	n	70	n	n	n
O=c1c2ccccc2nc(-c2ccccc2)n1-c1ccccc1O	n	n	68	n	32	n	AlphaScreen DR=n
CCC(C)N1CCN(Cc2ccccc2C)CC1 (stereo unspecified)	n	n	83	n	n	n
CSc1ccc(CN2CCN(Cc3ccc(Br)cc3)CC2)cc1	n	n	78	n	n	n
CN1CCN(Cc2cccc(F)c2)CC1	n	n	n	n	x	x
Cc1cccc(CN2CCN(Cc3ccccc3Cl)CC2)c1	n	n	51	n	n	n
NC(=O)C1CCN(CC(=O)Nc2ccc([N+](=O)[O-])cc2C(=O)c2ccccc2)CC1	n	n	n	n	x	x
Fc1cccc(CN2CCN(Cc3cccc(F)c3)CC2)c1	n	n	68	n	n	n
CCc1ccc(NC(=O)CCc2nc(C3=CCN(C)CC3)no2)cc1	n	n	65	n	48	n	AlphaScreen DR=n
Cc1ccc(N2CCN(Cc3ccccc3[N+](=O)[O-])CC2)cc1	n	n	n	n	x	x
O=c1cccc2n1CC1CC2CN(C2C3CC4CC(C3)CC2C4)C1 (stereo unspecified)	n	n	n	n	x	x
CCOC(=O)N1CCC(NC(=O)CCc2nc(C3=CCN(C)CC3)no2)CC1	n	n	53	n	35	n	AlphaScreen DR=n
CC(C)NCC(C)(O)c1ccc(Br)cc1 (stereo unspecified)	n	n	n	n	x	x
c1ccc(CN2CCN(c3ccccc3)CC2)cc1	n	n	n	n	x	x
Cc1ccccc1CN1CCN(c2ccc(F)cc2)CC1	n	n	n	n	x	x
CC(C)(CNc1ccc([N+](=O)[O-])c2cccnc12)CNS(=O)(=O)c1ccc(Br)cc1	n	n	n	n	x	x
CCN1CCN(Cc2cc(OC)c(O)c(OC)c2)CC1	n	n	n	n	x	x
OCCN1CCN(Cc2ccc(F)c(Br)c2)CC1	n	n	73	n	n	n
SMILES	TEAD-YAP inh	FBW7 activator	MITF primary	GPR151 ag	MITF inh conf	AlphaScreen intf2	others
CCN(CC(=O)Nc1ccc(Br)cc1)CC(=O)Nc1ccc(C#N)c(Cl)c1	n	n	85	n	n	n
Fc1cccc(CN2CCN(Cc3ccccc3Cl)CC2)c1	n	n	78	n	n	n
Clc1ccc(CCNCc2ccccn2)c(Cl)c1	n	n	n	n	x	x
O=C(C1CCN(c2nnc(N3CCCC3=O)s2)CC1)N1CCC2(CC1)OCCO2	n	n	n	n	x	x
CCN(CC)S(=O)(=O)c1ccc(NC(=O)CCc2nc(C3=CCN(C)CC3)no2)cc1	n	n	83	n	94	66
CCC(CC)N1CCN(Cc2cccc(F)c2)CC1	n	n	73	n	n	n
CN1Cc2c(ccc3c2OCO3)[C@@H]2[C@H]1c1cc3c(cc1C[C@@H]2O)OCO3	62	n	n	n	x	x
CN1CCN(c2c([N+](=O)[O-])cccc2[N+](=O)[O-])CC1	n	n	n	n	x	x

Screening results: PubChem, The Scripps Research Institute Molecular Screening Center
